# Source: PubChem BioAssay
# Sampled rows, rich in hits. Any-hit rate of the full collection: about 3.8%.
# ELG1 DNA repair: ELG1-dependent DNA repair inhibition; AID 504467; Potency, µM (highest dose often 46.1 µM), without a hit: top-dose activity change, negative = inhibition, usual class: inhibitors; actives 2.3% (n = 330,000); HEK293T ELG1-luciferase reporter, luminescence, 16 h; DNA damage induced by 5-fluorouridine; also: % is scaled to controls: 0 for no effect and ±100 for the full control effect; nearly all actives have a fitted effect of over 55% in size
#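 Cells (2,000 per well) received 5-fluorouridine plus test compound or DMSO and were incubated 16 hr at 37 °C, 5% CO2. Luciferase activity was read by luminescence 30 min after ONE-Glo addition; signal suppression marked inhibition of damage-induced ELG1 function.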
# mIDH1 inhibitor: human IDH1 R132H inhibition; actives 0.093% (n = 390,000); Potency, µM (titrated, usually from 76.6 µM), without a hit: top-dose activity change, negative = inhibition, most hits filed as inhibitors; O75874; IDH1-R132H enzyme, NADPH consumption, diaphorase/resazurin fluorescence; also: % is scaled to controls: 0 for no effect and ±100 for the full control effect; nearly all actives have a fitted effect of over 65% in size
# Target sequence (O75874 whole entry R132H, stated change not applied): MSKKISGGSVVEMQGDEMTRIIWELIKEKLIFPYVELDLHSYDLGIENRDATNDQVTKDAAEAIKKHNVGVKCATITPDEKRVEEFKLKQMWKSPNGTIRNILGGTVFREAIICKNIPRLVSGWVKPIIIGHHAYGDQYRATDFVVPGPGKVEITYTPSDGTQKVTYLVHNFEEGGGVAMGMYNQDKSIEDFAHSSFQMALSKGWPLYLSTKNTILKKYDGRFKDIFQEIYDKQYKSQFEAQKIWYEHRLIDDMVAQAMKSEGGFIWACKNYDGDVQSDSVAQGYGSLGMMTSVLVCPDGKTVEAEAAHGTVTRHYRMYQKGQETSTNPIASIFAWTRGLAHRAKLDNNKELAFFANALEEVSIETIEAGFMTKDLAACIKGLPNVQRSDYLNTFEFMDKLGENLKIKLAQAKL
#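 IDH1-R132H (0.5 ug/mL) preincubated 30 min with compound, then NADPH (0.016 mM) and alpha-KG (2 mM) added; 80 min at RT, pH 7.5. Remaining NADPH coupled via diaphorase/resazurin to fluorescence (540/590 nm); concentration-response curves normalized to no-enzyme control.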
# Nrf2 block: inhibitors of Nrf2 signaling | actives 2.1% (n = 360,000) | Potency, µM (highest dose often 46 µM), for the others: at the top dose activity change, negative = inhibition, most hits filed as inhibitors | A549 ARE-Fluc reporter, luciferase luminescence, 18-24 h | AID 504444; also: % is scaled to controls: 0 for no effect and ±100 for the full control effect; nearly all actives have a fitted effect of over 60% in size
#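 In this cell-based qHTS, ARE-driven firefly luciferase in A549 cells reports Nrf2 activity; the luminescent signal after BugLite lysis is the measured value, with a prior CellTiter-Fluor read for cell health.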
# A549 tox-1: A549 cytotoxicity, counter-screen for Nrf2 inhibitors; A549 ARE-Fluc cells, CellTiter-Fluor viability, 18-24 h; actives 0.16% (n = 390,000); AID 504648; Potency, µM (highest dose often 46 µM), inactives show top-dose activity change, negative = cytotoxicity, actives largely listed as inhibitors; also: % is scaled to controls: 0 for no effect and ±100 for the full control effect
#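 A549 ARE_Fluc cells in 5% FBS OPTI-MEM were exposed to compounds in concentration-response for 18-24 h at 37 deg C. Viability was read by CellTiter-Fluor fluorescence (Ex 405/Em 525) after 30 min, before the luciferase read.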
# Nrf2 activator: activates Nrf2 signaling; actives 0.31% (n = 410,000); AID 624171; AREc32 ARE-luciferase reporter (MCF7-derived line), luminescence, 24 h; Potency, µM (titrated, usually from 46.1 µM), for inactives: top-dose activation, most hits filed as activators; also: % of control where 0% means no effect; nearly all actives have a fitted effect of over 65% in size
#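 AREc32_Fluc, 1000 cells/well, OPTI-MEM + 5% FBS, o/n 37 deg C 5% CO2; 23 nL cpd by pin tool, 24 hr; Steady-Glo 30 min RT, luminescence.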
# FLuc counter 3: blocks purified firefly luciferase in Nrf2 counterscreen; shares compounds with Nrf2 block; purified firefly luciferase, luminescence inhibition; Potency, µM (top dose mostly 57.5 µM), for inactives: at the top dose activity change, negative = inhibition, hits mostly inhibitors; actives 4% (n = 1,400); also: % is scaled to controls: 0 for no effect and ±100 for the full control effect; nearly all actives have a fitted effect of over 65% in size
# A549 tox-2: counter-screen for Nrf2 inhibitors: cytotoxicity in A549 ARE cells; shares compounds with Nrf2 block; Potency, µM (series often up to 46.1 µM), for inactives: at the highest dose activity change, negative = cytotoxicity, hits mostly inhibitors; actives 2% (n = 1,400); A549 ARE-Fluc cells, cytotoxicity counterscreen;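 also: cells exposed to compounds for 18 to 24 hours; % is scaled to controls: 0 for no effect and ±100 for the full control effect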
# ARE-Fluc inh: Nrf2 inhibition confirmed, A549 ARE-luciferase. shares compounds with Nrf2 block. A549 ARE-firefly luciferase reporter, luminescence. Potency, µM (doses to about 46.1 µM), for inactives: top-dose activity change, negative = inhibition, usual class: inhibitors. actives 74% (n = 1,400). AID 720524; also: % is scaled to controls: 0 for no effect and ±100 for the full control effect; nearly all actives have a fitted effect of over 65% in size
# Active calls of the source: *; ? = inconclusive; . = not tested or not shown; ! = a repeat was not active; [ ] = dose if it differs, or a comment. Calls follow the shape of the dose curve; as a rule, active = well fitted curve in the direction sought with a large enough effect; inconclusive = small, poorly fitted or top-dose-only effect, or another doubt; inactive = no such curve, though single readings can be large; an effect the other way counts as inactive or inconclusive. Potency is read from the fitted curve at half-maximal effect.
SMILES,ELG1 DNA repair,mIDH1 inhibitor,Nrf2 block,A549 tox-1,Nrf2 activator,FLuc counter 3,A549 tox-2,ARE-Fluc inh
CCCN1C(=O)c2ccccc2NC1c1ccc(OC)c(COc2cccc(OC)c2)c1 (stereo not drawn),.,.,?,-18.5%,.,.,.,.
CC(C)NC(=O)C1CCN(C(=O)c2cc3sccc3n2Cc2ccc(Cl)cc2)CC1,.,12.5%,5.8µM*,-24.1%,0.2%,0.7%,?,4.11µM*
Cc1ccc(S(=O)(=O)c2nnn3c2nc(NCc2ccc(F)cc2)c2sccc23)cc1C,.,-11.0%,-29.4%,-1.6%,0.7%,.,.,.
COC(=O)c1sc(-c2ccc(Cl)cc2)cc1N,?,1.9%,?,-3.8%,6.8%,.,.,.
Cn1nc(C(F)(F)F)c(/C=N/OC(=O)c2ccccc2)c1Cl,2.4%,1.7%,-10.9%,-1.9%,-1.0%,.,.,.
Cc1cc(NC(=O)CSc2nc3c(sc4ccccc43)c(=O)n2CCCN2CCOCC2)n[nH]1,?,-2.2%,7.31µM*,?,-0.7%,2.1%,?,10.3µM*
C/C(=N\NC(=O)c1cc2ccccc2cc1O)c1ccc2c(c1)OCO2,26.1%,5.4%,7.9%,-5.5%,2.5%,.,.,.
COc1ccc(CN(C)C(=O)[C@H](Cc2ccccc2)NC(=O)c2ccco2)c(OC)c1,?,2.5%,-18.4%,-3.4%,-0.7%,.,.,.
Cc1nc2ccc(NC(=O)c3cc(S(=O)(=O)N(C)c4ccccc4)ccc3Cl)cc2s1,-7.3%,3.3%,5.17µM*,-8.5%,2.8%,-0.1%,2.5%,?
Cc1cc(C)n2c(Nc3ccccc3)c(-c3ccc(C)o3)nc2n1,.,.,?,-4.8%,.,.,.,.
C[n+]1c2n(c3ccccc31)N=C(c1ccccc1)CS2,5.8µM*!,0.2%,3.66µM*,?,8.91µM*,0.0%,-9.5%,.
C[C@]12C=CC(=O)C=C1CC[C@@H]1[C@@H]2[C@@H](O)C[C@@]2(C)[C@H]1CC[C@]2(O)C(=O)COC(=O)CCC(=O)O,7.6%,-7.7%,0.0461µM*,-16.4%,0.2%,4.7%,-5.3%,0.231µM*
CC(C)(C)n1ncc2c(=O)n(Cc3ccc(-c4ccccc4C#N)cc3)cnc21,.,.,.,.,.,-11.3%,-8.6%,9.2µM*
Cc1ccc(N(CC(O)Cn2c3ccccc3c3ccccc32)S(=O)(=O)c2ccc(F)cc2)cc1 (stereo not drawn),.,-0.5%,?,?,-0.3%,.,.,.
COc1ccc(CC(=O)N/N=C(\C)c2cccnc2)cc1,?,-6.1%,4.4%,1.0%,0.1%,.,.,.
COc1ccc(CN2CCN(C(=O)c3ccc(S(=O)(=O)NCc4ccco4)cc3)CC2)cc1F,-11.3%,6.8%,?,-21.1%,7.7%,.,.,.
COCCn1c(=O)[nH]c2cc(C(=O)N3CCN(c4ccc(Cl)cc4)CC3)ccc2c1=O,18.3µM*,17.3%,5.8µM*!,-23.2%,-0.2%,1.4%,-10.7%,?
Cc1ccc(S(=O)(=O)Nc2ccc(-c3ccc(N4CCCCCC4)nn3)cc2)c(C)c1,.,25.2%,.,-13.6%,-0.9%,.,.,.
Cn1c2c(c(=O)[nH]c1=O)C(c1cccc(O)c1)C1=C(N2)c2ccccc2C1=O (stereo not drawn),?,-1.3%,8.2µM*,-24.5%,0.2%[9.22 µM],-25.2%,?,4.61µM*
CCn1c(SCCC(=O)Nc2ccccc2)nnc1-c1ccc(OC)cc1,-8.7%,-0.9%,-5.5%,-6.9%,-0.7%,.,.,.
COc1ccccc1C(=O)Nc1nc(-c2ccc(S(=O)(=O)N3CCOCC3)cc2)cs1,5.17µM*,-2.4%,5.17µM*,-28.0%,-0.9%,-12.3%,-16.9%,1.3µM*
Cn1c(-c2ccccc2)c[n+]2c1-c1ccccc1C2,8.9%,-3.0%,?,7.1%,0.1%,-10.0%,-8.9%,1.64µM*
CC(C)(C)c1ccc(-n2ncc3c2CCCC3NC(=O)c2ccncc2)cc1 (stereo not drawn),.,5.7%,2.59µM*,-12.2%,-0.3%,?,-5.5%,8.2µM*
CCOc1ccc(-c2c[n+]3c(n2-c2ccccc2)CCCCC3)cc1,?,9.4%,0.92µM*,?,-0.1%,0.7%,-16.0%,10.3µM*
CCOc1ccc(C(=O)N2CC(=O)Nc3ccc(F)cc3C2c2ccc(F)cc2)cc1 (stereo not drawn),.,1.3%,0.0%[9.27 µM],1.1%,2.4%,.,.,.
SMILES,ELG1 DNA repair,mIDH1 inhibitor,Nrf2 block,A549 tox-1,Nrf2 activator,FLuc counter 3,A549 tox-2,ARE-Fluc inh
CN(Cc1ccccc1)C1=CC(=[N+]2CCCCC2)CC(C)(C)C1,?,17.8%,4.61µM*,?,-0.1%,2.7%,-26.6%,0.82µM*
O=C(Nc1cccc(S(=O)(=O)C(F)F)c1)c1ccc(S(=O)(=O)N2CCCC2)cc1,?,8.1%,5.8µM*,?,0.1%,1.7%,-7.3%,?
CS(=O)(=O)N1CCCc2cc(C(=O)Nc3cccc(C(F)(F)F)c3)ccc21,.,-1.0%,9.2µM*,-28.3%,0.6%,?,-15.5%,?
O=[N+]([O-])c1ccc(N/N=C/c2sc(N3CCOCC3)nc2-c2ccccc2)c(S(=O)(=O)Nc2ccc(Cl)cc2)c1,?,14.2%,1.46µM*,2.59µM*,0.3%,-23.1%,?,3.26µM*
Cc1ccc(Cl)cc1N1C(=O)N(Cc2ccc(C#N)cc2)c2ccccc2S1(=O)=O,.,5.8%,.,-6.9%,-0.9%,.,.,.
Cc1ccc(C(=O)Oc2cc(N)n(S(=O)(=O)c3ccc(C)cc3)n2)cc1,10.7%,0.0%,1.16µM*,-4.7%,-2.5%,-2.8%,-0.5%,4.61µM*
Cc1ccc(NC(=O)C2CCN(S(=O)(=O)c3ccc4c(c3)NC(=O)C(C)S4)CC2)cc1Cl (stereo not drawn),13µM*,-2.6%,1.3µM*,?,-0.5%,-9.6%,-27.4%,9.2µM*
CCOC(=O)c1sc(NC(=O)c2cc(-c3ccccc3)nc3ccccc23)c(C#N)c1C,?,-0.6%,4.61µM*,?,0.2%,10.7µM*,?,6.51µM*
Cn1nc(C(C)(C)C)cc1C(=O)NCc1ccc2c(c1)OCO2,?,-8.6%,1.84µM*,-17.6%,-0.6%,3.9%,-16.2%,3.66µM*
CCOC(=O)c1cccc(-n2c(C)nc3ccccc3c2=O)c1,4.3%,9.1%,-0.2%,3.0%,0.0%,.,.,.
COc1cccc2c1C(=O)c1c(O)c3c(c(O)c1C2=O)CC(O)(C(=O)CO)CC3OC1CC(N(C)C)C(O)C(C)O1 (stereo not drawn),.,-13.9%,0.461µM*,?,-1.7%,?,?,0.259µM*
CC(=O)N1c2ccc(S(=O)(=O)NCCC(=O)NCc3ccc(Cl)cc3)cc2CC1C (stereo not drawn),?,0.9%,?,1.7%,0.3%,.,.,.
COc1ccccc1C(=O)Nc1ccc(C(=O)OCc2cc(=O)n3nc(C)sc3n2)cc1,.,0.0%,.,0.4%,2.4%,.,.,.
